# PubChem BioAssay (NCATS)
# For some assays here: Results with a measured potency or affinity are listed apart. The source made the active and inactive calls.
# Legend:
# [1] = Ebola virus entry assay, reporter ratio channel; Channel type: primary
# [2] = Ebola virus entry assay, blue channel (ratio component)
# [3] = Ebola virus entry assay, blue channel fluorescence
# [4] = Ebola virus entry reporter assay, green channel fluorescence
# [5] = Ebola virus entry cell assay, ratio channel
smiles,measurement,setting,value
CC1=NN(c2ccccc2)C(=O)C1,outcome,[1],inactive
same,outcome,[2],inactive
Nc1cccc2c(N)cccc12,AC50,[1],35.5 µM (active)
Nc1nc2ccc([N+](=O)[O-])cc2s1,outcome,[1],inactive
CCc1c(C)[nH]c2c1C(=O)C(CN1CCOCC1)CC2 (stereo not drawn),outcome,[1],inactive
same,outcome,[2],inactive
NCCS,outcome,[1],inactive
same,outcome,[2],inactive
Nc1ccc([N+](=O)[O-])cc1O,outcome,[1],inactive
same,outcome,[2],inactive
O=C(O)c1ccccn1,outcome,[1],inactive
same,outcome,[2],inactive
COc1ccc2cc(CCC(C)=O)ccc2c1,outcome,[1],inactive
same,outcome,[2],inactive
CC(C)C(C)(C)C(C)(C)C(C)(C)S,outcome,[1],inactive
same,outcome,[2],inactive
Nc1ccc(O)c([N+](=O)[O-])c1,AC50,[1],31.6 µM (active)
CCN(CC)CCNC(=O)c1ccc(NC(C)=O)cc1,outcome,[1],inactive
same,outcome,[2],inactive
O=c1cc(-c2ccccc2)oc2ccccc12,AC50,[1],31.6 µM (active)
CCCCCCCCCCCCCC(=O)OC(C)C,outcome,[1],inactive
same,outcome,[2],inactive
COc1ccc(C(c2ccc(OC)cc2)C(Cl)(Cl)Cl)cc1,AC50,[1],22.4 µM (active)
O=C(Nc1cccc(C2=NCCN2)c1)Nc1cccc(C2=NCCN2)c1,outcome,[1],inactive
same,outcome,[2],inactive
COc1cc2c(cc1OC)C(=O)CC2,outcome,[1],inactive
same,outcome,[2],inactive
CCCCC(CC)COC(=O)/C=C/c1ccc(OC)cc1 (stereo not drawn),outcome,[1],inactive
same,outcome,[2],inactive
CCOC(=O)C(=O)CCCCCCl,outcome,[1],inactive
same,outcome,[2],inactive
Cc1cccc(C)c1NC(=O)c1ccccc1C(=O)O,outcome,[1],inactive
same,outcome,[2],inactive
Cc1cc(C(=O)NNCc2ccccc2)no1,outcome,[3],inactive
same,outcome,[4],inactive
same,outcome,[5],inactive
CCCCCCCC(=O)OCC(O)CO (stereo not drawn),outcome,[1],inactive
CCCCCCCCCCCCCC[N+](C)(C)C,AC50,[1],25.1 µM (active)
